Experimental data from PubChem BioAssay (Tox21).
Inconclusive results are not listed. Calls of active or inactive are those of the source. Unless noted, calls come from the whole dose curve.

Tests used:
[1] = Nuclear factor erythroid 2-related factor 2/antioxidant responsive element (Nrf2/ARE) small molecule agonists: qHTS cell viability counter screen in human keratinocytes (AID 1919968; active = well fitted curve in the direction sought with a large enough effect in the repeat runs; an effect the other way counts as inactive or inconclusive; note: nearly all actives have a fitted effect of over 55% in size)
Summary of the method: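 KeratinoSens cells (HaCaT keratinocytes stably carrying an ARE-luciferase reporter) were seeded at 1,500 cells/well and rested 5 h at 37 C/5% CO2. They were then exposed to compounds in DMSO for 23 h. Viability was read by CellTiter-Fluor fluorescence after 1 h.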

[2] = Nuclear factor erythroid 2-related factor 2/antioxidant responsive element (Nrf2/ARE) small molecule agonists: luciferase reporter gene qHTS assay in human keratinocytes (AID 1919969); note: nearly all actives have a fitted effect of over 35% in size; note: potency is the fitted concentration of half-maximal effect
[3] = target: Gonadotropin-releasing hormone receptor (Homo sapiens) (UniProt P30968); assay: Human gonadotropin-releasing hormone receptor (GnRHR) small molecule agonists, calcium flux assay in GnRHR-HEK293 cells (AID 1920063); note: nearly all actives have a fitted effect of over 35% in size
Summary of the method: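 HEK293 cells stably expressing human GnRHR were plated 18 h at 37 °C, loaded with calcium dye 1 h at 37 °C, then given compound in agonist mode; fluorescence (Ex/Em 480/540) read kinetically for 3 min at 1 s intervals.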

[4] = G protein-coupled receptor (GPCR) small molecule agonists, calcium flux assay: HEK293 wild type cell line counter screen (AID 1920065)
Summary of the method: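 Cells were plated and cultured 18 h at 37 C/5% CO2, then loaded with calcium dye for 1 h at 37 C. Compounds in DMSO were pin-transferred in agonist mode, and fluorescence (Ex/Em 480/540) was read kinetically for 3 min at 1 s intervals.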

[5] = p53 small molecule agonists, cell-based qHTS assay with human liver microsomes (AID 1963577);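 note: p53 response element beta-lactamase reporter cells with liver microsomes plus NADPH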
Summary of the method: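 16 h, 37 C exposure of p53RE-bla cells to compounds with human liver microsomes and NADPH (0.5 mg/mL final each); detection via LiveBLAzer mixture, 2 h dark at room temperature.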

[6] = p53 small molecule agonists, cell-based qHTS assay with rat liver microsomes (AID 1963578)
Summary of the method: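 With rat liver microsomes and NADPH present (0.5 mg/mL final each), p53RE-bla cells are treated with compound for 16 h at 37 C. LiveBLAzer detection mixture is then applied for 2 h at room temperature in the dark.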

[7] = p53 small molecule agonists, cell-based qHTS assay with human liver microsomes: qHTS cell viability counter screen (AID 1963579); note: nearly all actives have a fitted effect of over 45% in size
Summary of the method: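 In this multiplexed counter screen, the reporter plates were subsequently treated with CellTiter-Glo so that cell viability, reflected by luminescence, could be recorded for p53RE-bla cells dosed 16 h with compounds under microsomal activation (HLM and NADPH).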

[8] = p53 small molecule agonists, cell-based qHTS assay with rat liver microsomes: qHTS cell viability counter screen (AID 1963580); note: nearly all actives have a fitted effect of over 45% in size; note: potency is the fitted concentration of half-maximal effect
Summary of the method: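 p53RE-bla HCT-116 cells (4,000/well) rested 5 h at 37 C, then given Tox21 compounds in DMSO with rat liver microsomes (0.5 mg/mL final) plus NADPH (0.5 mg/mL final) for 16 h at 37 C. Viability read by CellTiter-Glo luminescence after 30 min at room temperature.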

[9] = p53 small molecule agonists, cell-based qHTS assay: qHTS cell viability counter screen (AID 1963581); note: nearly all actives have a fitted effect of over 45% in size
Summary of the method: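 p53RE-bla HCT-116 cells were exposed to compounds for 16 h at 37 C; after the beta-lactamase FRET read in the same wells, CellTiter-Glo was added and luminescence (intracellular ATP) read after 30 min at room temperature.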

[10] = p53 small molecule agonists, cell-based qHTS assay (AID 1963582; active = well fitted activation curve with a large enough effect in the signal ratio in the repeat runs, not every such curve was filed as active; the % refers to the signal ratio)
Summary of the method: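 p53RE-bla beta-lactamase reporter cells rested 5 h at 37 C/5% CO2, then received compounds in DMSO by pin transfer and were incubated 16 h at 37 C. LiveBLAzer B/G FRET substrate was loaded for 2 h at room temperature before fluorescence reading.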

[11] = target: 5-hydroxytryptamine receptor 2A (Homo sapiens) (UniProt P28223); assay: 5-hydroxytryptamine receptor 2A (HTR2A) small molecule antagonists, cell-based qHTS assay (AID 1963586); note: nearly all actives have a fitted effect of over 45% in size; note: potency is the fitted concentration of half-maximal effect
Summary of the method: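 Antagonist-mode intracellular calcium assay: DOI (4 nM) added after 5 min compound pre-incubation at room temperature to dye-loaded HTR2A-CHO cells. Fluorescence followed for 3 min, sampled every second.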

[12] = target: 5-hydroxytryptamine receptor 2A (Homo sapiens) (UniProt P28223); assay: 5-hydroxytryptamine receptor 2A (HTR2A) small molecule agonists, cell-based qHTS assay (AID 1963587); note: nearly all actives have a fitted effect of over 30% in size; note: potency is the fitted concentration of half-maximal effect
Summary of the method: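 HTR2A-CHO cells, plated 18 h at 37 C/5% CO2, dye-loaded 1 h at 37 C; compounds in DMSO added by pin tool (agonist mode). Intracellular calcium flux read as kinetic fluorescence on FDSS over 2 min at 1 s intervals.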

[13] = target: Muscarinic acetylcholine receptor M1 (Homo sapiens) (UniProt P11229); assay: Cholinergic receptor muscarinic 1 (CHRM1) small molecule antagonists, cell-based qHTS assay (AID 1963588); note: nearly all actives have a fitted effect of over 40% in size; note: potency is the fitted concentration of half-maximal effect
Summary of the method: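 CHRM1-CHO calcium-flux assay, antagonist mode. Cells were seeded 18 h, dye-loaded 1 h at 37 C and given compound for 5 min at RT, then acetylcholine was added at 50nM. FDSS fluorescence was read 3 min; 15 concentrations, three runs.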

[14] = target: Muscarinic acetylcholine receptor M1 (Homo sapiens) (UniProt P11229); assay: Cholinergic receptor muscarinic 1 (CHRM1) small molecule agonists, cell-based qHTS assay (AID 1963589); note: nearly all actives have a fitted effect of over 35% in size
Summary of the method: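 CHO cells stably expressing human CHRM1, seeded 18 h at 37 C/5% CO2, dye-loaded 1 h at 37 C, then given compound in agonist mode; intracellular calcium fluorescence read kinetically at 1 s intervals. Fifteen concentrations, three independent runs.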

[15] = target: D(2) dopamine receptor (Homo sapiens) (UniProt P14416); assay: Dopamine D2 receptor (DRD2) small molecule agonists, cell-based qHTS assay (AID 1963594); note: nearly all actives have a fitted effect of over 35% in size
Summary of the method: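 HEK293 cells stably expressing DRD2 were cultured 24 h at 37 C, then given Ro20-1724 (0.1 mM final) and compounds for 10 min at room temperature. NKH477 (200nM) was then added for 30 min. cAMP was read by HTRF.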

[16] = target: D(2) dopamine receptor (Homo sapiens) (UniProt P14416); assay: Dopamine D2 receptor (DRD2) small molecule antagonists, cell-based qHTS assay (AID 1963595; active = well fitted inhibition curve with a large enough effect in the signal ratio in the repeat runs, with a control signal flat; the % refers to the signal ratio; note: potency is the fitted concentration of half-maximal effect)
Summary of the method: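 Antagonist mode in DRD2-HEK293 cells: after compound addition with 0.1 mM Ro20-1724, cells received quinpirole (12 nM) and NKH477 (200 nM) for 30 min at room temperature; HTRF cAMP read after 1 h detection.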

[17] = target: KiSS-1 receptor (Homo sapiens) (UniProt Q969F8); assay: Human kisspeptin (KISS1R) small molecule agonists, calcium flux assay in KISS1R-HEK293 cells (AID 1920064; active = well fitted curve in the direction sought with a large enough effect in the repeat runs; an effect the other way counts as inactive or inconclusive)
Summary of the method: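 HEK293 cells stably expressing human KISS1R were plated 18 h at 37 °C, loaded with calcium dye for 1 h at 37 °C, then given compound by pin tool. Fluorescence (Ex/Em 480/540) was read kinetically for 3 min.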

[18] = cAMP Responsive Elements (CRE) small molecule antagonists, cell-based qHTS assay (AID 1963591; active = well fitted inhibition curve with a large enough effect in the signal ratio in the repeat runs, not every such curve was filed as active; the % refers to the signal ratio)
Summary of the method: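 CRE-bla HEK293T cells were plated 18 h at 37 °C/5% CO2, pinned with compound in DMSO, then stimulated with NKH477 at 0.25 uM final for 3 h. LiveBLAzer B/G FRET substrate was added and plates incubated 2 h at room temperature.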

[19] = target: Beta-2 adrenergic receptor (Homo sapiens) (UniProt P07550); assay: Adrenergic beta2 receptor (ADRB2) small molecule antagonists, cell-based qHTS assay (AID 1963592); note: series mostly up to about 92 µM; nearly all actives have a fitted effect of over 50% in size
Summary of the method: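 Cells (CHO, stable ADRB2 overexpression) incubated 18-20hr at 37C; compounds added from DMSO; agonist mix (1nM isoproterenol, 100uM IBMX, 25uM Ro-20-1724) added; 0.5hr RT; d2-cAMP and anti-cAMP-cryptate added; 1hr RT; 665/615 nm read.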

[20] = cAMP Responsive Elements (CRE) small molecule agonists, cell-based qHTS assay (AID 1963590)
Summary of the method: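 CRE-bla HEK 293T cells in DMEM with 10% dialyzed FBS, NEAA, pyruvate and 25 mM HEPES were plated 18 h at 37 C/5% CO2, then exposed to compounds in DMSO for 3 h before LiveBLAzer B/G FRET substrate addition.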

Measured: Potency

Chain of D(2) dopamine receptor (Homo sapiens) (P14416 whole entry, looked up): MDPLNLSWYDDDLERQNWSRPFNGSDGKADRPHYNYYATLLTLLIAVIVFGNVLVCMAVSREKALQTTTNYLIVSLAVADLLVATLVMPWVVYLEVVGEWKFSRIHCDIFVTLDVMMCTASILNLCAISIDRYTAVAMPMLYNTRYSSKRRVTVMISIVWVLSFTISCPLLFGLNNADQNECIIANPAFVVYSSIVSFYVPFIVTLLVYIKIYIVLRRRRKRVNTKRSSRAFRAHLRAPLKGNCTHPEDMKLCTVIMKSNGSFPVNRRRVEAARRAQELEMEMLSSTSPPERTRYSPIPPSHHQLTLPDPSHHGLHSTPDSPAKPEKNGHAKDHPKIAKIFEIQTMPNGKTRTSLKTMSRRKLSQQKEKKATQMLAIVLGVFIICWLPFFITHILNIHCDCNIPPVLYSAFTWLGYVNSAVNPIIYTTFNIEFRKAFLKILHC
Chain of Beta-2 adrenergic receptor (Homo sapiens) (P07550 whole entry, looked up): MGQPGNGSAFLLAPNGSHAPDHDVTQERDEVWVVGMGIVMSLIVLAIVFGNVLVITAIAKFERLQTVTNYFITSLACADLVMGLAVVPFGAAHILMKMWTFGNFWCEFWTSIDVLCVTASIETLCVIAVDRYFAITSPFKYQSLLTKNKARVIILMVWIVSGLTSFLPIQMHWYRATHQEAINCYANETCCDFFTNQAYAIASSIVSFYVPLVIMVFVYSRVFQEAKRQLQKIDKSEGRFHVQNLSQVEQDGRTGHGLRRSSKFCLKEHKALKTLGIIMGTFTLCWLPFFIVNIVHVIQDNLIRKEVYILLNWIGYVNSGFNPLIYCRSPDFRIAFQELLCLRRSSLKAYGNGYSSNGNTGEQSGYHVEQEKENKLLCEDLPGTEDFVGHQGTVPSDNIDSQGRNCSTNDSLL
Chain of 5-hydroxytryptamine receptor 2A (Homo sapiens) (P28223 whole entry, looked up): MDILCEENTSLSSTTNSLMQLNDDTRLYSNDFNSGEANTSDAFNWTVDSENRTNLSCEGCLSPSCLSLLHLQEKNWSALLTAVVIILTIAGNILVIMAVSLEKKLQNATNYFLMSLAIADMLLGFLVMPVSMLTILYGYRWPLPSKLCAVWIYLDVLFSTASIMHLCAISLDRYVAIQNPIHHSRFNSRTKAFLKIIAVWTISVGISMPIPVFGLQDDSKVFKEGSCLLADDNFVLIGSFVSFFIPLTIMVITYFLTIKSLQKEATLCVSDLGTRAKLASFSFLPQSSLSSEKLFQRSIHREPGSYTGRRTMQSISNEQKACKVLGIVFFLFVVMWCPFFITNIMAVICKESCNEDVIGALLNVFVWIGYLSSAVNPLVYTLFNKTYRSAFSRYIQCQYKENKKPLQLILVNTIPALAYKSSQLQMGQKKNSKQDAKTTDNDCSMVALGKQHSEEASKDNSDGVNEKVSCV
Chain of KiSS-1 receptor (Homo sapiens) (Q969F8 whole entry, looked up): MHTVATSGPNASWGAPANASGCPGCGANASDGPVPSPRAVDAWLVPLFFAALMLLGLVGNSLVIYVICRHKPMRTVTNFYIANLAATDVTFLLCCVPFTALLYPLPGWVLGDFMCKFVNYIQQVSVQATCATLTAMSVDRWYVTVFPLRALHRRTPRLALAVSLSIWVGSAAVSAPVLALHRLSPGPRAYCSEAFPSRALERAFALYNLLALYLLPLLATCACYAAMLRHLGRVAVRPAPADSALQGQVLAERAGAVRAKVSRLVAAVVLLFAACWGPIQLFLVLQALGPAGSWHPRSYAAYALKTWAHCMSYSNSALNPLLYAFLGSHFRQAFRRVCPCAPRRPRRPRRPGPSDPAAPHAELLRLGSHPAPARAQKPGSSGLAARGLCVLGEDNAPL
Chain of Gonadotropin-releasing hormone receptor (Homo sapiens) (P30968 whole entry, looked up): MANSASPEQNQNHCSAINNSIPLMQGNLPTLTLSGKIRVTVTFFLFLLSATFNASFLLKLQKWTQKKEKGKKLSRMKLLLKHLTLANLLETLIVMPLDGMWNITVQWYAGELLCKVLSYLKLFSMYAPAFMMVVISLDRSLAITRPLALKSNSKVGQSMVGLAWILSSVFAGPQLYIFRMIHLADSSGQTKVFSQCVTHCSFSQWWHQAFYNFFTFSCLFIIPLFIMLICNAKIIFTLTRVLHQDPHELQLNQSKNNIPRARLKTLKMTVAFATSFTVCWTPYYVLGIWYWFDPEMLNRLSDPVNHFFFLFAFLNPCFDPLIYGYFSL
Chain of Muscarinic acetylcholine receptor M1 (Homo sapiens) (P11229 whole entry, looked up): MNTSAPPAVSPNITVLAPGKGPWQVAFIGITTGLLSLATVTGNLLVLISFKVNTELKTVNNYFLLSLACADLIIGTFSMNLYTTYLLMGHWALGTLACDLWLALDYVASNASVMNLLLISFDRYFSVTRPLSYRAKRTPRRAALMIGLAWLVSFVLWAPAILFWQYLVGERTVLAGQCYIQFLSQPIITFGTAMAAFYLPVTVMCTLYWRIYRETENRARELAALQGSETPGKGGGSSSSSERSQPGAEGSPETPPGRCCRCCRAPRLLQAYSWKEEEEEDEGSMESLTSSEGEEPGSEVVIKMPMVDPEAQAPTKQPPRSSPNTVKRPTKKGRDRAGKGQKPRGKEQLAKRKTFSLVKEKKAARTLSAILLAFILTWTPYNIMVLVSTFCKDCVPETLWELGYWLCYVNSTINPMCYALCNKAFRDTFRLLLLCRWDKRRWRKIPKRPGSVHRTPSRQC

CC(C)NCC(O)c1ccc(N)c(C#N)c1 (stereo unspecified)
active: [11] 18.3 µM | [12] 7.56 µM | [16] 0.0047 µM
not listed: [17] | [18] | [19] | [20]
inactive: all other assays above

CCCN(CCC)c1c([N+](=O)[O-])cc(S(C)(=O)=O)cc1[N+](=O)[O-]
active: [13] 10.6 µM
not listed: [4] | [5] | [6] | [7] | [10] | [14] | [20]
inactive: all other assays above

N#Cc1cc(I)c(O)c(I)c1
active: [8] 45.8 µM
inactive: [1] | [2] | [3] | [17] | [5] | [6] | [11] | [12] | [13] | [16]

O=C(O)COc1ccc(Cl)cc1
not listed: [4] | [5] | [11] | [14] | [18] | [20]
inactive: all other assays above

CC(O)C#N (stereo unspecified)
active: [2] 61.1 µM
not listed: [4] | [10] | [11]
inactive: all other assays above
